Most compounds without a hit are left out; they make up all but 11% or so of the library.
L3MBTL1 inh-1: qHTS Assay for the Inhibitors of L3MBTL1 | Lethal(3)malignant brain tumor-like protein 1 (Homo sapiens), Q9Y468 | AlphaScreen L3MBTL1–H3K9me1 peptide binding | Potency, µM (series often up to 57.1 µM), for inactives: top-dose activity, negative = inhibition, actives largely listed as inhibitors | actives 0.66% (n = 230,000) | AID 485360, 2010; also: % is scaled to controls: 0 for no effect and ±100 for the full control effect; nearly all actives have a fitted effect of over 60% in size
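L3MBTL1 (50 nM) pre-complexed 30 min with biotinylated H3(1-15)K9me1 peptide (75 nM), then compounds added for 30 min at room temperature; AlphaScreen streptavidin donor/nickel chelate acceptor beads (10 ug/mL final) read after 30 min dark incubation.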
BAZ2B block: qHTS Assay for Inhibitors of BAZ2B; AID 504333, 2011; Bromodomain adjacent to zinc finger domain protein 2B (Homo sapiens), Q9UIF8; AlphaScreen BAZ2B-H3K14Ac peptide displacement; actives 4.4% (n = 360,000); Potency, µM (doses to about 114 µM), for inactives: top-dose activity change, negative = inhibition, most hits filed as inhibitors; also: % is scaled to controls: 0 for no effect and ±100 for the full control effect; nearly all actives have a fitted effect of over 60% in size
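AlphaScreen displacement of biotin-H3(5-23)K14Ac peptide (50 nM final) from BAZ2B (50 nM final) in PBS pH 7.4, 0.01% Tween-20; complex preformed 30 min RT, then compounds (top 110 uM) 30 min RT, beads 20 min dark.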
JMJD2A Tudor: qHTS Assay for Inhibitors of JMJD2A-Tudor Domain; AlphaScreen JMJD2A-Tudor / H3K4me3 peptide binding; actives 4.4% (n = 390,000); Lysine-specific demethylase 4A (Homo sapiens), O75164; Potency, µM (highest dose often 114 µM), for the others: top-dose activity change, negative = inhibition, usual class: inhibitors; also: % is scaled to controls: 0 for no effect and ±100 for the full control effect; nearly all actives have a fitted effect of over 50% in size
G9a block: qHTS Assay for Inhibitors of Histone Lysine Methyltransferase G9a | Potency, µM (titrated, usually from 102 µM), for inactives: top-dose activity, negative = inhibition, usual class: inhibitors | G9a H3K9 monomethylation, AlphaScreen, 2 h | actives 8.8% (n = 350,000) | AID 504332, 2011 | Histone-lysine N-methyltransferase EHMT2 (Homo sapiens), Q96KQ7; also: % is scaled to controls: 0 for no effect and ±100 for the full control effect; nearly all actives have a fitted effect of over 75% in size
Target sequence (Q96KQ7 913-1193 limits assumed): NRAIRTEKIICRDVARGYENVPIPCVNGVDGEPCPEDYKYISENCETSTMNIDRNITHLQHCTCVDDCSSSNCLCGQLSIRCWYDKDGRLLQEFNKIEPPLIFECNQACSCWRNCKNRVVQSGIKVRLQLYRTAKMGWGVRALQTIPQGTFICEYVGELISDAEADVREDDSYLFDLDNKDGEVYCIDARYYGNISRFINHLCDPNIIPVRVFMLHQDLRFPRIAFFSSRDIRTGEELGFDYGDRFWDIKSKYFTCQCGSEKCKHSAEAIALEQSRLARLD
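Methyltransferase reactions run at room temperature for 2 h (20 nM enzyme, 500 nM biotin-H3K9 peptide, 20 uM SAM) after a 15 min compound preincubation; product detected by AlphaScreen beads and anti-H3K9me1 antibody.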
HP1b chromo inh: HTS for Inhibitors of HP1-beta Chromodomain Interactions with Methylated Histone Tails | Chromobox protein homolog 1 (Homo sapiens), P83916 | AlphaScreen HP1-beta / biotin-H3K9me3 peptide binding | Potency, µM (highest dose often 114 µM), for inactives: at the top dose activity change, negative = inhibition, usual class: inhibitors | actives 0.56% (n = 390,000) | AID 540317, 2011; also: nearly all actives have a fitted effect of over 70% in size
Target sequence (P83916 whole entry, looked up): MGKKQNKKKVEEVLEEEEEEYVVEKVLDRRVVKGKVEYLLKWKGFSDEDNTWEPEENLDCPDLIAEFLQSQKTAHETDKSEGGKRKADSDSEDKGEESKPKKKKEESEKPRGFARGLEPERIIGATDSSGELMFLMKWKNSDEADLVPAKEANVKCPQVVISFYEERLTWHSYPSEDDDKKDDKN
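AlphaScreen: HP1-beta (50 nM) preformed 30 min with biotin-H3(1-18)K9me3 peptide (50 nM) in PBS pH 7.4, 0.01% Tween-20. Compound added for 30 min at RT, then streptavidin donor/nickel chelate acceptor beads (10 ug/mL) for 30 min.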
L3MBTL1 inh-2: qHTS Assay for the Inhibitors of L3MBTL1: Hit Validation. shares compounds with L3MBTL1 inh-1. L3MBTL1 methyl-lysine binding inhibition, biochemical qHTS. Potency, µM, actives largely listed as inhibitors. actives 91% (n = 500). AID 540279, 2011; also: nearly all actives have a fitted effect of over 70% in size
L3MBTL1 ctr: qHTS Assay for the Inhibitors of L3MBTL1: Hit Validationin AlphaScreen Counterscreen. AID 602224, 2012. 500 tested, under 10 active. shares compounds with L3MBTL1 inh-1. AlphaScreen counterscreen, signal inhibition. Potency, µM (series often up to 57.1 µM), for inactives: at the highest dose activity change, negative = inhibition, hits mostly inhibitors; also: 0% is about no effect
* = called active by the depositor; ? = inconclusive; · = not tested or not shown; [ ] = dose if it differs, or a comment. Calls follow the shape of the dose curve; as a rule, active = well fitted curve in the direction sought with a large enough effect; inconclusive = small, poorly fitted or top-dose-only effect, or another doubt; inactive = no such curve, though single readings can be large; an effect the other way counts as inactive or inconclusive. Potency is read from the fitted curve at half-maximal effect.

SMILES	L3MBTL1 inh-1	BAZ2B block	JMJD2A Tudor	G9a block	HP1b chromo inh	L3MBTL1 inh-2	L3MBTL1 ctr
COc1cccc(CCN2CCC(CNS(=O)(=O)c3cc(-c4cc(C)no4)ccc3OC)CC2)c1	·	-25%	-25%	19%[59 µM]	0%	·	·
Cc1cc(C(=O)COC(=O)c2ccc(O)cc2)c(C)n1Cc1ccco1	-17%	50µM*	?	?	?	·	·
COc1cccc(/C=C2/C(=O)NN(c3ccccc3)C2=O)c1	·	?	-19%	40µM*	-8%	·	·
CCOC(=O)C(C)Sc1nc(-c2ccccn2)ncc1OC (configuration not stated)	25µM*	3.2µM*	-17%[11.4 µM]	-26%	9%	27*	?
c1ccc2c(c1)CCN(c1nc3cc4c(cc3s1)OCO4)C2	-8%[11.4 µM]	?	-34%[57.1 µM]	3.2µM*	-24%	·	·
CCCCC(c1nnnn1C1CCCC1)N1CCN(C(=O)c2ccco2)CC1 (configuration not stated)	·	79µM*	-17%	-48%[12.7 µM]	17%	·	·
CSc1ccccc1C(=O)Nc1c(C)cccc1C	2%	-12%	-4%	28µM*	28%	·	·
CC(=O)Oc1ccc2c(=O)c(Oc3ccccc3)coc2c1OC(C)=O	14µM*	50µM*	?	8.9µM*	-12%	9.5*	9%
CCC1=NN2C(=N)/C(=C/c3cc(C)n(Cc4ccccc4)c3C)C(=O)N=C2S1	-18%	-14%	-19%	-4%	-11%	·	·
COc1ccc(-c2csc(NC(=O)CS(=O)(=O)c3ccc(F)cc3)n2)cc1OC	-6%	-13%	-35%	?	5%	·	·
Oc1c(N=Nc2ccc(F)cc2)ccc2ccccc12	7.9µM*	1.4µM*	2.5µM*	2.5µM*	3.2µM*	1.1*	0.75µM*
CSCCC(NS(=O)(=O)c1ccc(C)c(C(=O)O)c1)C(=O)O (configuration not stated)	8.9µM*	-16%	-5%	?	27%	?	-5%
O=C1CSC(=Nc2ccc(Cl)cc2)N1Cc1ccco1	6%	1%	-5%	8%[59 µM]	42%	·	·
Cc1cc(-c2csc(NC(=O)c3cc4ccccc4o3)n2)c(C)n1C	?	-2%	-21%	-12%[59 µM]	-4%	·	·
Cc1cc(C(=O)O)ccc1-c1ccc(/C=C2\NC(=O)N(Cc3ccccc3Cl)C2=O)o1	18µM*	45µM*	45µM*	25µM*	?	7.5*	35%
COc1ccc(NC(=O)CCc2nnc3n(Cc4ccccc4Cl)c(=O)c4ccccc4n23)cc1	·	-1%	-13%	-5%[59 µM]	22%	·	·
CCOC(=O)CNC(=O)C12CC3CC(CC(C3)C1)C2	0%	-19%	-8%	34%[12.7 µM]	17%	·	·
COc1cc(CN2CCN(c3cccc(C)c3C)CC2)cc(Br)c1O	-3%	?	2µM*	?	?	·	·
NC(=O)C1CCN(c2csc3ccc(F)cc3c2=O)CC1	·	-2%	-2%	0%[59 µM]	31%[57 µM]	·	·
Cc1cccc(OCc2n[nH]c(=S)n2-c2ccccc2)c1	0%	?	?	·	7%	·	·
CC(=O)Nc1ccc(S(=O)(=O)NCC(=O)OCC(=O)N2CC(C)OC(C)C2)cc1 (configuration not stated)	2%	·	13%	·	27%	·	·
Oc1c(C(Nc2cccc(C(F)(F)F)c2)c2ccncc2)ccc2cccnc12 (configuration not stated)	22µM*	20µM*	32µM*	28µM*	0%	21*	-65%
Cc1cccc2c(N=O)c(O)n(CCc3ccccc3)c12	·	-29%	-28%	-4%	20%	·	·
O=C(O)c1c2c(nc3ccccc13)/C(=C/c1ccc(O)cc1)CC2	4µM*	40µM*	56µM*	22µM*	-20%	1.5*	2%
C=Cc1ccc(Cn2c(C(=O)O)c(CNCc3cc(OC)ccc3OC)c3ccc(C)cc32)cc1	·	-20%	-14%	?	46%	·	·
SMILES	L3MBTL1 inh-1	BAZ2B block	JMJD2A Tudor	G9a block	HP1b chromo inh	L3MBTL1 inh-2	L3MBTL1 ctr
COC(=O)COc1ccc(C2Nc3c(Cl)ccc(C(=O)O)c3C3C=CCC32)cc1 (configuration not stated)	20µM*	50µM*	45µM*	13µM*	?	17*	4%
O=C1c2ccccc2C(=O)N1CCc1ccccc1	·	·	56µM*	·	?	·	·
Oc1ccc(C2=Nn3c(nnc3-c3ccco3)SC2)cc1O	25µM*	?	45µM*	13µM*	?	9.5*	5%
COc1cccc(C(=O)N(Cc2ccco2)c2ccccn2)c1	·	-24%	-13%	-11%[59 µM]	27%	·	·
COc1cccc(CNC(=O)CN2c3cccc4cccc(c34)S2(=O)=O)c1	32µM*	50µM*	?	?	3%	27*	7%
Cc1nc2ncnn2c(N2CCN(C(=O)Cc3cccs3)CC2)c1C	·	50µM*	?	-25%[59 µM]	-13%	·	·
CCOc1ccc(OCC)c(NC(=O)CCc2c(C)nc3c(c2C)c(=O)n(C)c(=O)n3C)c1	·	-18%	-18%	9%[59 µM]	15%	·	·
O=C(Nc1ccccc1C(=O)NC1CC1)c1ccc([N+](=O)[O-])o1	32µM*	?	?	?	-22%	19*	9%
Cn1c(SCC(=O)c2ccc3c(c2)Cc2ccccc2-3)nnc1-c1cccc(N)c1	-14%	-11%	-22%	?	11%	·	·
COc1ccccc1/C=C1\SC(=S)N(NS(=O)(=O)c2ccccc2)C1=O	·	?	-30%	-11%[2.33 µM]	14%	·	·
O=C(Nc1ccc(S(=O)(=O)Nc2ncccn2)cc1)c1ccc2ncsc2c1	20µM*	40µM*	35µM*	45µM*	-6%	?	-1%

Assay outcomes as filed in PubChem.
